Compound activity as filed in PubChem BioAssay.
This is a sample that favours compounds with a hit; in the whole collection about 4.3% have one here.
uPA surface inh = qHTS for Inhibitors of Cell Surface uPA Generation; Potency, µM (titrated, usually from 38.3 µM), without a hit: at the top dose activity change, negative = inhibition, most hits filed as inhibitors; cell surface uPA generation assay, qHTS; hit rate 0.31% among 330,000; active means well fitted inhibition curve with a large enough effect; inconclusive means small, poorly fitted or top-dose-only effect; inactive means no such curve, though single readings can be large or run the other way; tested in mouse RAW 264.7 cells; further: potency means the concentration at half of the fitted maximal effect; on the % scale 0 is the no-effect control and ±100 the full control effect; nearly all actives have a fitted effect of over 55% in size
SW480 rereplic = A quantitative high throughput screen for small molecules that induce DNA re-replication in SW480 colon adenocarcinoma cells; hit rate 1.8% among 340,000; AID 624297, 2012; SW480 DNA re-replication, Hoechst DNA content imaging, 48 h; Potency, µM (top dose mostly 46.1 µM), inactives show top-dose re-replication activation, most hits filed as activators; further: potency means the concentration at half of the fitted maximal effect; % of control where 0% means no effect; nearly all actives have a fitted effect of over 55% in size
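Readout is total intensity of Hoechst-stained nuclei, excited at 405 nm and collected at 500-530 nm. Compound treatment lasted 48 hr at 37 C in 5% CO2 before staining.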
Giardia killer = Small Molecules that selectively kill Giardia lamblia: qHTS. Giardia lamblia trophozoite viability. activity change, % at 7.66 µM, hits read low. hit rate 0.15% among 340,000. AID 540267, 2011; in the data active means activity change below about -80%; inconclusive means between about -30% and that limit;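 further: parasites exposed to compound for two days anaerobically before the ATP read; on the % scale 0 is the no-effect control and ±100 the full control effect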
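Each well holds 100 Giardia trophozoites and compound. After two days (48 hrs) at 37 deg C in anaerobic conditions, ATP is quantified by luminescence.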
MCF10A rereplic = A quantitative high throughput screen for small molecules that induce DNA re-replication in MCF 10a normal breast cells. MCF 10A DNA re-replication, Hoechst nuclear intensity, 48 h. hit rate 2.9% among 350,000. Potency, µM (doses to about 46.1 µM), without a hit: top-dose activity, positive = re-replication, hits mostly activators; further: potency means the concentration at half of the fitted maximal effect; % of control where 0% means no effect; nearly all actives have a fitted effect of over 50% in size
Numbers without * were called inactive; [ ] = another dose, or the depositor's remark. Unless noted, the call rests on the fitted dose curve; in most records, active means well fitted activation curve with a large enough effect; inconclusive means small, poorly fitted or top-dose-only effect; inactive means no such curve, though single readings can be large or run the other way.

What do the screens show for `CCCCNc1c(-c2ccc(-c3ccc(OC)cc3)c(OC)c2)nc2ccccn12`?
uPA surface inh: 13µM*; SW480 rereplic: inconclusive; Giardia killer: -10; MCF10A rereplic: 21µM*

How did CCOC(=O)CS(=O)(=O)c1nc(-c2ccccc2)cc(C(F)(F)F)n1 do in these assays?
uPA surface inh: -10%; SW480 rereplic: 2.6µM*; Giardia killer: -4; MCF10A rereplic: inconclusive

How did CCOC(=O)N1CCN(C(=O)c2cc(-c3ccncc3)nc3ccccc23)CC1 do in these assays?
uPA surface inh: -15%; SW480 rereplic: 18µM*; Giardia killer: -4; MCF10A rereplic: inconclusive

What do the screens show for `COc1cccc(CC(=O)NNC(=O)CN(C)S(=O)(=O)c2ccc(C)cc2)c1`?
uPA surface inh: 2%; SW480 rereplic: -32%; Giardia killer: 0; MCF10A rereplic: 3%

What do the screens show for `Cc1ccc(NC(=O)c2ccccc2OCC(=O)Nc2ccccc2F)cc1S(=O)(=O)N(C)C`?
uPA surface inh: inconclusive; SW480 rereplic: -8%; Giardia killer: -12; MCF10A rereplic: 9%

What do the screens show for `COCCN(C(=O)COC(=O)C1CCC(C(C)(C)C)CC1)c1c(N)n(Cc2ccccc2)c(=O)[nH]c1=O` (configuration not stated)?
uPA surface inh: 10µM*; SW480 rereplic: inconclusive; Giardia killer: 15; MCF10A rereplic: inconclusive

Results for O=S1(=O)C2CC3CCC2(CN1Cc1ccccc1)O3 (configuration not stated) ?
Giardia killer: -1

What do the screens show for `COc1ccc(S(=O)(=O)N(C)C[C@H]2Oc3ccc(NS(=O)(=O)c4cccs4)cc3C(=O)N([C@H](C)CO)C[C@@H]2C)cc1`?
uPA surface inh: 11%; SW480 rereplic: inconclusive; Giardia killer: -13; MCF10A rereplic: 3.3µM*

Results for O=C(CNS(=O)(=O)c1ccc(Br)s1)NCc1ccccc1 ?
uPA surface inh: 3%; SW480 rereplic: 2.8µM*; Giardia killer: -23; MCF10A rereplic: inconclusive

What do the screens show for `COc1cc(OC)cc(C(=O)N[C@H](C(=O)NCc2ccco2)C(C)C)c1`?
uPA surface inh: -6%; SW480 rereplic: 1%[1.84 µM]; Giardia killer: 2; MCF10A rereplic: -24%

What do the screens show for `CCC(C(=O)Nc1ccccc1F)n1nc(C)c2c(C)n(-c3ccccc3)nc2c1=O` (configuration not stated)?
uPA surface inh: 2%; SW480 rereplic: 29µM*; Giardia killer: -11; MCF10A rereplic: 4%

What do the screens show for `COC(=O)Nc1nc2c(s1)CCCC2`?
SW480 rereplic: -8%; Giardia killer: 18; MCF10A rereplic: -6%

Results for O=C(NCCOc1ccccc1F)c1cc([N+](=O)[O-])ccc1N1CCOCC1 ?
uPA surface inh: -16%; SW480 rereplic: 9.2µM*; Giardia killer: -1; MCF10A rereplic: inconclusive

Results for Cc1ccc(N(CC(=O)NC2CCCCC2)C(=O)CCC(=O)Nc2nccs2)cc1 ?
uPA surface inh: -2%; SW480 rereplic: -4%; Giardia killer: -26; MCF10A rereplic: 3%

How did COc1ccc(N2CCN(S(=O)(=O)CCNC(=O)c3ccco3)CC2)cc1 do in these assays?
uPA surface inh: 8%; SW480 rereplic: 0%; Giardia killer: 25; MCF10A rereplic: -1%

Results for Brc1ccc(C2Nc3cccc4cccc(c34)N2)o1 ?
uPA surface inh: 13%; SW480 rereplic: 1%; Giardia killer: -18; MCF10A rereplic: 15µM*

Results for O=C(NCc1ccco1)c1ccc([N+](=O)[O-])o1 ?
uPA surface inh: -7%; SW480 rereplic: inconclusive; Giardia killer: -81*; MCF10A rereplic: inconclusive

What do the screens show for `O=C(c1ccc([N+](=O)[O-])o1)N1CCN(c2nc3c(Cl)cccc3s2)CC1`?
uPA surface inh: -9%; SW480 rereplic: inconclusive; Giardia killer: inconclusive; MCF10A rereplic: 7.3µM*

What do the screens show for `CC(=O)N1CCc2c(sc(NC(=O)CCS(=O)(=O)c3ccccc3)c2C(N)=O)C1`?
uPA surface inh: -2%; SW480 rereplic: 21µM*; Giardia killer: -2; MCF10A rereplic: inconclusive

How did Nc1nc2ncc(-c3ccsc3)c(N)n2n1 do in these assays?
uPA surface inh: -3%; SW480 rereplic: 3.7µM*; Giardia killer: -6; MCF10A rereplic: 8%

Results for CC(=O)OCC(=O)[C@@]12OC3(CCCC3)OC1CC1C3CCC4=CC(=O)C=C[C@@]4(C)[C@]3(F)C(O)C[C@]12C (some centres not stated) ?
SW480 rereplic: -3%; MCF10A rereplic: 4%

Results for COCCn1c(-c2ccc(-c3ccc([N+](=O)[O-])cc3Br)o2)nc2c1c(=O)[nH]c(=O)n2CC(C)C ?
uPA surface inh: 3%; SW480 rereplic: 26%; Giardia killer: 1; MCF10A rereplic: 18µM*

How did CCOC(=O)C1=C(N)Oc2ccc3ccccc3c2C1c1ccc(O)c(OC)c1 (configuration not stated) do in these assays?
uPA surface inh: 5%; SW480 rereplic: 1%; Giardia killer: 9; MCF10A rereplic: inconclusive

What do the screens show for `CC1(C)N=C(SCC(=O)Nc2ccc(Cl)cc2)C(c2ccc(Cl)cc2)=N1`?
uPA surface inh: -14%; SW480 rereplic: inconclusive; Giardia killer: 11; MCF10A rereplic: 18µM*

How did Cc1ccc(S(=O)(=O)N(C)C)cc1NC(=O)c1ccccc1SCC(=O)N1CCCC1 do in these assays?
uPA surface inh: 1%; SW480 rereplic: -1%; Giardia killer: -8; MCF10A rereplic: -2%

How did CC1(C)CC(C(=O)Nc2ccccc2)C(=O)O1 (configuration not stated) do in these assays?
uPA surface inh: 2%; SW480 rereplic: -98%; Giardia killer: 6; MCF10A rereplic: 1%

What do the screens show for `Cc1csc(CN(C)C(=O)C2CCC(=O)N(CCN(C)C)C2)n1` (configuration not stated)?
uPA surface inh: 7%; SW480 rereplic: -7%; Giardia killer: inconclusive; MCF10A rereplic: -7%

What do the screens show for `COc1ccc(OC)c(S(=O)(=O)N2CCC(C(=O)N3CCCCCC3)CC2)c1`?
uPA surface inh: -1%; SW480 rereplic: -7%; Giardia killer: -22; MCF10A rereplic: -2%

Results for CC(C)(C)NC(=O)C(c1ccc(O)cc1)N(C(=O)CCC(=O)Nc1ccccn1)c1ccc(F)cc1 (configuration not stated) ?
uPA surface inh: -8%; SW480 rereplic: 10%; Giardia killer: -1; MCF10A rereplic: -1%

Results for O=c1cnn(Cc2ccc(F)cc2)c2ccccc12 ?
uPA surface inh: 4%; SW480 rereplic: -6%; Giardia killer: -5; MCF10A rereplic: -7%

How did COc1ccc(OC)c(-c2oc3ccccc3c(=O)c2O)c1 do in these assays?
uPA surface inh: -11%; SW480 rereplic: inconclusive; Giardia killer: 2; MCF10A rereplic: 0%

What do the screens show for `CN1CCc2[nH]c3ccc(Cl)cc3c2C1`?
Giardia killer: 6

How did N#CNC(=Nc1cccc(F)c1)SCc1ccccc1F do in these assays?
uPA surface inh: 13µM*; SW480 rereplic: 3%; Giardia killer: -21; MCF10A rereplic: 4.6µM*

Results for N#Cc1ccc(C(=O)N(Cc2ccco2)Cc2cccs2)cc1 ?
Giardia killer: 8

What do the screens show for `COC(=O)CCS(=O)(=O)c1nc(-c2ccccc2)cc(C(F)(F)F)n1`?
SW480 rereplic: inconclusive; Giardia killer: -10; MCF10A rereplic: 3.7µM*

Results for COc1cc(/C=N/O)cc(Br)c1OCc1ccc(Cl)cc1 ?
uPA surface inh: -6%; SW480 rereplic: inconclusive; Giardia killer: 0; MCF10A rereplic: 18µM*
